Data: the supplement of paper PMC6555819

How the values were obtained:
Experiment in all cases: PBM binding z-score (relative to random genomic background probes); higher = stronger binding; sequences stand for … in GC…GCGATTGACAGCGTAGAATGAAGG
[1] = tested on: RARb homodimer (NR concentration 270 nM)
In short: (§1)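 Ligand-free nuclear receptor dimers were bound for 1 h to custom Agilent 4×180K protein-binding microarrays. Detection used antibodies against each partner (one per run). Binding z-scores rest on regression-normalized fluorescence, with random background probes as the reference.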

[2] = tested on: RARg:RXRa (NR concentration 270 nM, RXRa partner concentration 90 nM)
In short: as §1

[3] = tested on: RARg homodimer (NR concentration 270 nM)
In short: as §1

[4] = tested on: RXRa DBDmut IVT, anti-RXR (DBD mutation: RXRa K156A/R161A, NR concentration 90 nM)
In short: as §1

[5] = tested on: RXRa homodimer (NR concentration 180 nM)
In short: as §1

[6] = tested on: THRa:RXRa (NR concentration 90 nM, RXRa partner concentration 90 nM)
In short: as §1

[7] = tested on: THRa homodimer (NR concentration 90 nM)
In short: as §1

[8] = tested on: VDR:RXRa (NR concentration 270 nM, RXRa partner concentration 90 nM)
In short: as §1

[9] = tested on: VDR homodimer (NR concentration 270 nM)
In short: as §1

Row | Sequence | PBM binding z-score [1] | PBM binding z-score [2] | PBM binding z-score [3] | PBM binding z-score [4] | PBM binding z-score [5] | PBM binding z-score [6] | PBM binding z-score [7] | PBM binding z-score [8] | PBM binding z-score [9]
1 | AATACAGGGCCACTAGGCCAGAGTAGGTACGAAT | 0.294 | 0.551 | 0.711 | -0.4 | 0.289 | -0.0637 | -0.308 | -0.225 | 0.318
2 | TCGAGTAGGTTAGGGGCATTCAGAATGGCGTCGA | 0.976 | 0.269 | 0.406 | 0.45 | 0.658 | 0.87 | 0.0711 | 0.508 | 0.98
3 | TCTTGTAGATCAAAGGTTAAGATAGCCGAAGCCT | 1.61 | 2.19 | 1.11 | 0.675 | 3.56 | 1.38 | -0.548 | 1.49 | 0.153
4 | GCAGACAGGTGTAACGCAGGTAACTCAGGGTGGC | -0.771 | -0.375 | -0.631 | -0.861 | -0.21 | 0.816 | -0.935 | -0.647 | -0.598
5 | TCGCGGAGGACACGAAAGGTCAGAGCTCGACATC | 4.42 | 4.79 | 5.1 | 0.362 | 3.86 | 3.6 | 0.956 | 3.13 | 0.898
6 | GCTAGCAGGCCATTTGGGTCACTCGATGACGGGC | 1.9 | 0.925 | 1.25 | 0.253 | 0.666 | 1.66 | 0.48 | 0.762 | 0.416
7 | CCTAGCGGGCCAGGGTCACTCAAGCATTTCGCTT | 2.48 | 3.06 | 2.4 | -0.0113 | 3.72 | 2.72 | 1.19 | 2.36 | 1.28
8 | TCTATTAGTTAATTAGGGCAACCGAAACAGCGGA | 0.756 | 0.526 | 0.551 | 1.16 | 0.875 | 1.05 | 0.627 | 0.823 | 0.625
9 | TCTATTCGTTGATTAGGGCAACCGAAACAGCGGA | 0.244 | 0.485 | 0.548 | 0.758 | 0.477 | 0.404 | 0.073 | 0.441 | -0.134
10 | CCTCGGAGGAAAGAAGGTCAGAGCTGTCCGCTTT | 2.71 | 1.88 | 1.67 | 0.0436 | 1.44 | 1.93 | -0.547 | 1.09 | 0.00914
11 | GCTCGGAGGACAAGGTCAGAGCCTTGTCCGTAGA | 2.82 | 3.32 | 3.39 | 0.219 | 2.81 | 2.78 | 1.01 | 1.43 | 0.502
12 | TCTAGTTGGTCACGGACGTCACACACGACGGGTA | 1.04 | 1.2 | 1.55 | 0.677 | 0.866 | 0.233 | -0.0119 | 0.743 | 0.188
13 | GCATATACGTAATACAAGGTGAAAGTCCGATTGT | 0.656 | 0.54 | 0.62 | 0.892 | 0.528 | 2.44 | 1.16 | 0.232 | 0.207
14 | TAGCCTAGGTCAGATCGGTCCAGTATACGCTATA | 1.89 | 2.06 | 3.2 | -0.21 | 1.2 | 2.97 | 0.0173 | 2.18 | 0.23
15 | TCTATTAGTTGATCAGGGCAACCGAAACAGCGGA | 0.681 | 0.484 | 0.555 | 1.15 | 0.519 | 0.815 | 0.591 | 0.669 | 0.203
16 | AGAACGAGGGCACGCTGAGTTGATAGCCGAGTAG | 1.22 | 1.94 | 2.15 | 1.99 | 1.39 | 1.89 | 0.0635 | 2.07 | 1.57
17 | CCTATTGGGCCATCAGGTCATTGATATCAACGTT | 2.49 | 2.26 | 1.88 | 0.643 | 1.39 | 3.3 | 2.98 | 2.12 | 1.87
18 | ACGATTAGTTGACTTAGGGCAACCGATACGACGC | 0.941 | 0.65 | 0.654 | 0.0967 | 0.512 | 1.43 | 0.264 | 0.161 | -0.201
19 | CGAACTAGGTTAGAACAGGACAGTGAAGGATGAT | 0.456 | 0.384 | 0.607 | 0.0179 | 0.171 | 1.92 | -0.166 | -0.215 | -0.137
20 | ATCTCTAGGTAAAAGTACAGTGAATCCCGAGGAT | -0.337 | 0.567 | 0.702 | -0.00884 | 0.199 | 0.284 | 0.0784 | -0.148 | 0.123
21 | CGAACTAGGTCATCCAGGACACTGAATACATTGA | 3.19 | 4.13 | 4.86 | 2.38 | 3.13 | 4.19 | 3 | 5.27 | 3.09
22 | CTAGCAAGGTGAACAAGGTCGTTGATTACTATTC | 1.77 | 1.68 | 1.5 | 1.25 | 2.1 | 3.18 | 1.45 | 6.05 | 2.32
23 | CGTCAAAGTTCAAGGTAACGTACCAGAAAGCAGC | 3.97 | 5.35 | 6.14 | 4.5 | 4.54 | 3.12 | 1.39 | 3.87 | 3.21
24 | CCGACTGGGGCAAAGTTACCATAACGCACAGCCA | -0.231 | 0.149 | 0.374 | 0.41 | 0.344 | -0.336 | -0.499 | -0.545 | -0.275
25 | CGAACGACGGCATGAGTTGATAGCAAATGCCGAT | -1.1 | -0.397 | -0.191 | -0.218 | -0.57 | -0.799 | -1.12 | -0.72 | -0.0876
26 | CGACCGAGGGCATGAGTTGATAGCAAATGCCGAT | 0.812 | 1.35 | 1.89 | 1.81 | 0.547 | 1.01 | -0.126 | 1.3 | 1.48

Row | Sequence | PBM binding z-score [1] | PBM binding z-score [2] | PBM binding z-score [3] | PBM binding z-score [4] | PBM binding z-score [5] | PBM binding z-score [6] | PBM binding z-score [7] | PBM binding z-score [8] | PBM binding z-score [9]
27 | TAGCCTAGGTCAGATCGTGCCAGTATACGCTATA | 2.22 | 2.83 | 3.28 | -0.193 | 1.33 | 2.46 | 0.0586 | 0.516 | -0.325
28 | GCTTGTAGAGCAAGGTTAAGAAAGACTAAGCTAA | -0.118 | 0.204 | 0.162 | -0.22 | 0.282 | 0.745 | -1.02 | -0.112 | -0.25
29 | TAGCCTAGATCATGCGGGCCAGTATAGTGTCGGC | -1.16 | -0.937 | -0.627 | -1 | -0.796 | -1.05 | -1.46 | -1.11 | -1.14
30 | TCTAGTTGGTCACGGTGGTCACACACGACGGGTA | 1.58 | 1.53 | 1.77 | 0.312 | 0.842 | 0.234 | 0.0512 | 0.961 | -0.372
31 | GGAACGAGGGCAAGTTGATAGCGGAGTTTGATGG | 1.43 | 1.28 | 1.74 | 2.31 | 0.823 | 1.13 | 0.118 | 0.636 | 1.73
32 | ACTTACGGGACAACGAGGTTATAGCACGCGTATA | 1.17 | 0.768 | 1.24 | 0.749 | 1.03 | 1.69 | 0.953 | 2.29 | 1.94
33 | CCTACTGGGCCATTCAGAGGCCATTGATCATATG | 0.918 | 0.62 | 0.424 | -0.152 | -0.147 | 0.255 | -0.212 | -0.232 | -0.0106
34 | TCTGCTAGCTCAGTTGGTCAGCTAACGAGCTGCC | -1.04 | -0.955 | -0.903 | -0.192 | -1.34 | -1.6 | -1.25 | -0.839 | -1.56
35 | TTACCAAGGGGAAAGGTCGTTGATGCACGCCTTG | 1.72 | 1.92 | 0.864 | 0.0883 | 2.86 | 1.4 | -0.14 | 1.98 | 1.52
36 | CCTAGCAGGCCAATGTGGGTCACTCAAGGCTTGA | 2.16 | 1.23 | 1.02 | -0.341 | 1.15 | 2.63 | -0.567 | 1.02 | -0.0479
37 | ACTCGGAGGACAAAGGTCAGAGATACGCCAGTGA | 4.52 | 6.21 | 5.31 | 1.01 | 5.52 | 3.61 | 0.755 | 3.38 | 1.56
38 | TGAATGAGGTTAAAGCTCAGGGAACGTGGCGTCG | 0.437 | 1.9 | 0.981 | 1.06 | 2.71 | 2.16 | 0.216 | 1.14 | 0.0356
39 | GCTAGTTGGTCAGTAAAAGGGCACACACCGGTCG | 2.59 | 1.6 | 1.32 | -0.382 | 0.632 | 0.395 | -0.0299 | 0.0154 | 0.271
40 | TCTGCTAGGTCAACAATGGTCAGCTAATCTGCTA | 3.37 | 4.13 | 4.92 | 1.33 | 2.64 | 3.08 | 0.805 | 1.84 | -0.0461
41 | CCTACTGGGCCATTCAGAGGTCTTTGATCATATG | 0.406 | 0.221 | 0.17 | -0.165 | -0.258 | 0.0585 | -0.237 | -0.301 | -0.313
42 | CCTTACGGGTCACGAGGTTATAGCCCGACGAGCG | 4.11 | 6.07 | 5.36 | 1.81 | 6.74 | 3.65 | 1.07 | 5.11 | 2.03
43 | ACTATTAGGTGACTTAGGGCAACCGATACGACGC | 1.39 | 1.18 | 1.29 | 0.234 | 0.903 | 2.76 | 0.89 | 0.474 | -0.344
44 | CATACAGGGTCAGCTAGGCCAGAGTTGGGACGGC | 3.24 | 4.28 | 4.57 | 1.31 | 4.06 | 3.02 | 0.732 | 3.74 | 1.33
45 | ACTACCAGGCCAAGTTTGGGTCACTCAAACAAAG | 2.49 | 2.52 | 1.72 | 0.137 | 0.944 | 2.86 | 1.72 | 1.08 | 0.598
46 | CCTGACGGGTCACTCCAGGTTATAGCATCGGAGT | 2.89 | 3.82 | 3.7 | 1.04 | 3.59 | 5.04 | 0.311 | 3.46 | 1.27
47 | TAGCCTAGGGCATGCGGGCCAGTATAGTGTCGGC | 0.409 | 0.0659 | 0.455 | -1.55 | -0.233 | -0.465 | -1.1 | -0.814 | -0.907
48 | ATATGTAGGTTAGCTGGGCTCATTCAGACTAGGC | 0.13 | 0.263 | 0.55 | -0.108 | 0.38 | 0.702 | -0.522 | -0.0839 | -0.144
49 | GCATATAGGTAATACAAGGTGACAGTCCGATTGT | 0.679 | 0.651 | 0.825 | 0.299 | 0.86 | 4.15 | 0.967 | 0.313 | 0.0173
50 | CAAACTAGGTCAAATGTCAAAGTCGAGCCAACCA | 3.4 | 5.2 | 5.17 | 2.58 | 5.14 | 3.36 | 0.944 | 3.1 | 1.05
51 | GCTGATAGGTCAACTGATGGTCAGCTAAAGCTCG | 3.72 | 6.23 | 6.12 | 1.65 | 4.91 | 2.55 | -0.713 | 2.69 | -0.0716
52 | ACAGACAGGTGAGTGAAGGTAATTCAGCTGGACG | -0.0285 | 0.335 | 0.578 | -0.442 | 0.191 | 1.25 | -0.521 | -0.394 | -0.158
